Measured values: PubChem BioAssay (EPA / NIEHS)
Active and inactive are the calls of the source. The calls were made as follows: active = hit-call score of the fitted dose curve at least 0.9, where 1 is the maximum; inactive = score below 0.9.

Experiment: ATG_EGR_CIS: Attagene CIS-FACTORIAL HepG2 Assay for human Early Growth Response 1 (EGR1) (AID 2282938)
Settings: HepG2 Attagene CIS-FACTORIAL EGR reporter mRNA; actives raise or lower the signal
Description: ATG_CIS is a cell-based, multiplexed-readout assay that uses HepG2, a human liver cell line, with measurements taken at 24 hours after chemical dosing in a 24-well plate.ATG_EGR_CIS is one of 52 assay component(s) measured or calculated from the ATG_CIS assay. It is designed to make measurements of mRNA induction, a form of inducible reporter, as detected with fluorescence intensity signals by Reverse transcription polymerase chain reaction (RT-PCR) and Capillary electrophoresis technology.Data from the assay component ATG_EGR_CIS was analyzed into 1 assay endpoint. This assay endpoint, ATG_EGR_CIS, was analyzed with bidirectional fitting relative to DMSO as the negative control and baseline of activity. Using a type of inducible reporter, measures of mRNA for gain or loss-of-signal activity can be used to understand the reporter gene at the transcription factor-level as they relate to the gene EGR1. Furthermore, this assay endpoint can be referred to as a primary readout, because this assay has produced multiple assay endpoints where this one serves a reporter gene function. To generalize the intended target to other relatable targets, this assay endpoint is annotated to the dna binding intended target family, where the subfamily is zinc finger.
Human liver HepG2 cells are transiently transfected with multiple reporter transcription units (MRTUs) in 6-well plates using FuGene 6 reagent (Roche; 3 ml FuGene/1 mg DNA). The MRTU constructs are regulated by a cis-regulating element (promoter). […] A major difference between the CIS and TRANS system is that in CIS activities of endogenous TFs are measured, whereas the TRANS assay evaluates changes in activities of exogenous, chimeric NR-Gal4 proteins. […] At the end of 24 hour incubation, total RNA was isolated using TriZol reagent (Invitrogen). The isolated RNA is then reverse-transcribed using oligo(dT) primer and Mo-MLV reverse transcriptase (Invitrogen) with DNAse I (Ambion) treatment for 30 min. The one-tenth of the produced cDNA was amplified by PCR using Taq DNA polymerase (Invitrogen) and two reporter sequence-specific primers. The PCR products were fluorescently labeled by primer extension with 6-arboxyfluorescein (6-FAM) 5'-labeled reporter sequence-specific primer (2 min at 95 C, 20 s at 68 C and 10 min at 72 C) and these products were digested with 5U of HpaI (New England Biolabs) for 2h at 37 C. The fragments were purified using Qiaquick PCR columns (Qiagen), analyzed on an ABI 3130xL genetic analyzer (Applied Biosystems) with peak positions identified by using a set of X-rhodamine (ROX)-labeled MapMarker1000 molecular weight standards (BioVentures). The raw capillary electrophoresis data was processed using Attagraph software (Attagene).

SMILES	outcome	AC50
CC(C)CCCCCCCOP(=O)(Oc1ccccc1)Oc1ccccc1	inactive	
COc1cc(OC)nc(Oc2cccc(Oc3nc(OC)cc(OC)n3)c2C(=O)O)n1	inactive	
COc1ccc(CO)cc1	inactive	
C=CC(=O)OCC(CC)CCCC (stereo not given)	inactive	
c1cc(OCC2CO2)ccc1Cc1ccc(OCC2CO2)cc1 (stereo not given)		33.4 µM (active)
N#CCCCCC#N	inactive	
CCOP(O)OCC	inactive	
O=C1C(Cl)=C(Cl)C(=O)C(Cl)=C1Cl		137 µM (active)
CC1CCCC1.[C-]#[O+].[C-]#[O+].[C-]#[O+].[Mn]	inactive	
O=CNC(N1CCN(C(NC=O)C(Cl)(Cl)Cl)CC1)C(Cl)(Cl)Cl (stereo not given)	inactive	
N#Cc1cc(I)c(O)c(I)c1	inactive	
CCC(C)c1cc(C(C)(C)C)cc(-n2nc3ccccc3n2)c1O (stereo not given)	inactive	
CC[N+](=O)[O-]	inactive	
C=C(Cl)CCl	inactive	
C#CC1(O)CCCCC1	inactive	
C=CCc1ccc(OC(=O)Cc2ccccc2)c(OC)c1	inactive	
Nc1ccccc1C(=O)OCCc1ccccc1	inactive	
CNC(=O)Oc1cc(C)c(SC)c(C)c1		100 µM (active)
CCC(C)c1cc([N+](=O)[O-])cc([N+](=O)[O-])c1OC(=O)C=C(C)C (stereo not given)		27.7 µM (active)
O=C(CCl)c1ccccc1	inactive	

SMILES	outcome	AC50
O=S(=O)(c1ccccc1)c1ccccc1	inactive	
C=CC(=O)OC	inactive	
Cc1ccccc1CCl	inactive	
CCCCCCCCCCCC#N	inactive	
O=C1C=CC(=O)C=C1	inactive	
C[N+](C)(C)CC(=O)O	inactive	
CC(C)COP(=O)(OCC(C)C)OCC(C)C	inactive	
CC(=O)c1cc2c(cc1C)C(C)(C)C(C)CC2(C)C (stereo not given)	inactive	
CCOP(=O)(OCC)OCC	inactive	
C=COCCCl	inactive	
CC(C)(c1cc(Cl)c(O)c(Cl)c1)c1cc(Cl)c(O)c(Cl)c1		52.8 µM (active)
[Cl-].[Cl-].[Cl-].[Yb+3]	inactive	
O=[N+]([O-])O.O=[N+]([O-])O.[Cd]		1 µM (active)
[CH3][Sn]([CH3])([Cl])[Cl]	inactive	
CC(=O)C=Cc1ccccc1		146 µM (active)
CCCC=NO	inactive	
Clc1ccc(-c2ccccc2)cc1	inactive	
CN1C(=O)CCS(=O)(=O)C1c1ccc(Cl)cc1 (stereo not given)	inactive	
Cc1cc(C)c(C2=C(OC(=O)CC(C)(C)C)C3(CCCC3)OC2=O)c(C)c1		104 µM (active)
O=C1Nc2ccc(Cl)cc2C(c2ccccc2)=NC1O (stereo not given)	inactive	
